Data reported in PMC4336329 (PLoS ONE, 2015).
Among all 310,000 compounds or so, about 14,000 (4.5%) showed an effect of 50% or more. Effects have a minus sign here. The list comes from a sample in which strong results are over-represented; it also holds similar structures and randomly drawn compounds.

These compounds were tested against human ether-à-go-go-related gene (hERG) potassium channel (human, UniProt Q12809) (assay: primary screen, population patch clamp on CHO cells stably expressing hERG; higher = less effect of the substance).
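Further: peak tail current of the secondary pulse compared with the same well before compound.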

human ether-à-go-go-related gene (hERG) potassium channel, sequence (Q12809 whole entry, looked up): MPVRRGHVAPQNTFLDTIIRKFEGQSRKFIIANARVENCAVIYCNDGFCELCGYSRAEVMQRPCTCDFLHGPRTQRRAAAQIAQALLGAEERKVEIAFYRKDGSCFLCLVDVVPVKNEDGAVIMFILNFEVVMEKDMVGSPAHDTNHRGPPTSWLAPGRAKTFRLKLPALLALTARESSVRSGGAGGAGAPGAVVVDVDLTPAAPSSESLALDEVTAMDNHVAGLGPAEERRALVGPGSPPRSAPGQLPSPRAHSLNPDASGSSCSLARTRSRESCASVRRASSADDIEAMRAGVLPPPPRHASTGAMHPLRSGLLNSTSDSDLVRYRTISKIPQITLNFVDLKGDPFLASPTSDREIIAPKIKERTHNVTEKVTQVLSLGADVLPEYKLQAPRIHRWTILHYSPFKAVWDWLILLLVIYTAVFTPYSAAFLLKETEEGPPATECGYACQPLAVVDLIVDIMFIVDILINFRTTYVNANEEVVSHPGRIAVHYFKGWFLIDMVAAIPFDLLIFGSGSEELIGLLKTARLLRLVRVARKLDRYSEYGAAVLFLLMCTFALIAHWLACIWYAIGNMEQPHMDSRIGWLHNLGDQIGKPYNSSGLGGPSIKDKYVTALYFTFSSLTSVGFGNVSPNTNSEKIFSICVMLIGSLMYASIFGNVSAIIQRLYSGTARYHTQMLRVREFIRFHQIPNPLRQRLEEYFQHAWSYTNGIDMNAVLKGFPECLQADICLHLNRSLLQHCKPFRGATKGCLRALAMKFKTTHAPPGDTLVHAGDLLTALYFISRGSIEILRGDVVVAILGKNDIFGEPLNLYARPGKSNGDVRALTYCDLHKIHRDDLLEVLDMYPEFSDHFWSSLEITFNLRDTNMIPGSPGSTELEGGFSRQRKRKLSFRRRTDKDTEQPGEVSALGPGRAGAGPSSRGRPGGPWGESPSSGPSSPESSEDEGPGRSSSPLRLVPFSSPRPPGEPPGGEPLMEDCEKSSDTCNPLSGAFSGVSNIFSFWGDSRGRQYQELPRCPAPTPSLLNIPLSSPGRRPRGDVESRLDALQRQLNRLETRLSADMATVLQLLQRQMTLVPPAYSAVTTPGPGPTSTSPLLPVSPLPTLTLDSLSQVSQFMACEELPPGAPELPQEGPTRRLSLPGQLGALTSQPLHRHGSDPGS

SMILES | hERG current change (%, negative = inhibition) at 10uM [%]
Cc1ccc(S(=O)(=O)N(CC(=O)Nc2ccccc2C(=O)O)c2ccc(Cl)cc2)cc1 | 13.6
C=CCOc1ccc(Br)cc1CNCCCN1CCOCC1.Cl | -27.7
CC(C)C[C@H]1CN=C(Nc2ccccc2)N1CCCC1CCCC1 | -65.9
COc1ccc(/C=C/C(=O)Oc2ccc(C)cc2)cc1 | -14.4
Cn1ccnc1SCC(=O)n1c2c(c3ccccc31)CCCC2 | -4.61
Cc1cc(C)nc(SC(C)CNS(=O)(=O)c2ccccc2)n1 (stereo not shown) | 0.485
CCc1cc(C(=O)N2CCCC(C(=O)c3cccc(OC(C)C)c3)C2)n(C)n1 (stereo not shown) | -6.49
Cc1ccc(C(=O)N[C@H](C(=O)OCC(=O)NC2CCS(=O)(=O)C2)C(C)C)cc1 (stereo partly shown) | 11.6
COC(=O)c1ccccc1NC(=S)N(Cc1ccc2c(c1)OCO2)Cc1cc2cc(OC)ccc2[nH]c1=O | 8.29
O=C(NCc1cccnc1)c1cc(Sc2ccccc2Cl)nc2ccccc12 | -5.45
CCCN(CCC)C(=S)Nc1cc(C(=O)OC)ccc1C(=O)OC | -38.2
CCNC(=O)CSc1nc(-c2ccccc2)cs1 | -4.81
C=CCOc1ccccc1CNc1cccc(F)c1 | 14.2
Cn1c2c(c(=O)c3ccccc31)CCCC2 | -4.88
CC(=O)c1cccc(NC(=O)/C(=C\c2cccnc2)NC(=O)c2ccco2)c1 | -10.6
COc1ccccc1CC1C(=O)C2CCN1CC2 (stereo not shown) | 14.5
CC1(C)CC(=O)c2cc(OCC(=O)NCCCN3CCN(c4ccc(F)cc4)CC3)ccc2O1 | -72.9
Cc1ccc(NC(=O)COc2ccccc2C(=O)NCc2ccccc2)cc1 | -31.1
COc1ccc(OC)c(/C=C/C(=O)N(C)CC(=O)Nc2cc(C)ccc2C)c1 | -15.1
Cc1ccc(C)c(NC(=O)CN2C(=O)COc3ccc(S(=O)(=O)N4CCCC4)cc32)c1 | -0.517
O=C(Nc1cccnc1)/C(N=Nc1cccnc1)=C(\O)c1ccccc1 | -53
Cc1cccn2c(=O)c3cc(C#N)c(=N)n(CCCN4CCOCC4)c3nc12 | -80

SMILES | hERG current change (%, negative = inhibition) at 10uM [%]
COc1cc(Cl)ccc1OCc1cc(C(=O)NC(C)Cc2cccnc2)no1 (stereo not shown) | -30.7
COC(=O)c1ccc(N2CCCCC2)c(NC(=O)c2ccco2)c1 | -45.8
OCCCc1nc2n(n1)C(c1cccs1)C=C(c1ccccc1)N2 (stereo not shown) | -38.5
O=C(Nc1ccc(N2CCCCC2)c(Cl)c1)c1ccc2c(c1)OCCO2 | -1.06
COc1ccc(CN(Cc2cccnc2)S(=O)(=O)c2ccc(-n3cnnn3)c(OC)c2)cc1 | -46.7
Cn1c(=O)cc(OCCCC(=O)N2CCN(c3ccccc3)CC2)c2ccccc21 | -47.3
Cc1onc(-c2ccccc2)c1C(=O)NCc1ccccc1F | 7.62
COC(=O)C1=C(c2ccc(OC)c(OC)c2)C[C@@H]2CC[C@H]1N2C(=O)NCCOc1ccccc1Cl | -12.7
O=C(NCc1ccc(Cl)cc1)c1ccc(CS(=O)Cc2cccc(Cl)c2)o1 (stereo not shown) | -53.5
CSCCC(NC(=O)COc1ccccc1)C(=O)OCc1ccc([N+](=O)[O-])cc1 (stereo not shown) | -70.8
CC(C)n1c(SCC(=O)N2CCN(C(=O)c3ccco3)CC2)nc2c1c(=O)n(C)c(=O)n2C | -50.9
Fc1ccc(Cn2nnnc2CN2CCC(n3nnc4cc(C(F)(F)F)ccc43)CC2)cc1 | -69.6
O=C(O)CN1CCN(Cc2ccccc2F)C1=O | 24.7
CC(=O)c1ccc(N2CCN(C(=O)c3ccco3)CC2)c(F)c1 | -25.2
CCC(C)(C)NC(=O)C(c1ccc(OC)cc1)N(C(=O)CCC(=O)Nc1cc(C)on1)c1ccc2c(c1)OCCO2 (stereo not shown) | 11.1
COc1cccc(NC(=O)[C@@H]2CCCN2S(=O)(=O)c2cccc3cccnc23)c1 | -5.87
COCCNC(=O)[C@H](CSCc1ccccc1)N1Cc2ccccc2C1=O | -42.6
CCN1CCCC1CN(Cc1cc2ccc(C)cc2[nH]c1=O)C(=S)Nc1ccccc1OC (stereo not shown) | 46.7
OCCC1CN(Cc2cccn2-c2ncccn2)CCN1C1CCCC1 (stereo not shown) | -6.11
COc1cc(S(=O)(=O)NCCCn2ccnc2)ccc1Cl | 7.94
CCNC(=O)NC(=O)C(C)Oc1ccc(C(=O)OC)cc1 (stereo not shown) | 3.92
COc1ccc(S(=O)(=O)N2CCCCCC2)cc1C(=O)N1CCN(c2ccccc2C)CC1 | -48

SMILES | hERG current change (%, negative = inhibition) at 10uM [%]
Cc1ccc2cc(CN(CC3CCCO3)C(=S)Nc3ccccc3)c(=O)[nH]c2c1 (stereo not shown) | -37
CCOc1ccc(OCC)c(NC(=O)CN2CCN(CC(=O)NC(C)C)CC2)c1.Cl | 9.43
CCCCCOC(=O)C1[C@H]2C(=O)N(Cc3cccs3)C[C@]23C=C[C@H]1O3 (stereo partly shown) | 1.95
O=C(c1ccc(Cl)cc1)N1N=CCC1(O)c1ccc(Cl)cc1 (stereo not shown) | 15.7
CCC1CCCCN1CCCNC(=O)c1cc2c(Cl)nc3ccccc3c2s1 (stereo not shown) | -76.6
Cc1ccc(CN2CCN(Cc3cccn3-c3ccc(Cl)cn3)CC2CCO)o1 (stereo not shown) | -23.3
COC(=O)Cn1c(=NC(=O)c2nc3ccccc3s2)sc2cc(S(N)(=O)=O)ccc21 | 6.74
CN(c1cccc(NC(=O)CCSc2ccccc2)c1)S(C)(=O)=O | -28.8
Cn1c(SCC(=O)c2ccccc2)nnc1-c1ccncc1 | -0.277
CCc1ccc(NC(=O)CC2C(=O)N(c3ccc(C)cc3)C(=O)N2C2CC2)cc1 (stereo not shown) | -4.46
O=C(NCCc1ccccc1)C1CCC(=O)N1CCc1ccccc1 (stereo not shown) | 8.78
O=[N+]([O-])c1ccc(N2CCN(c3ccc(Cl)nn3)CC2)c(Cl)c1 | -23.7
Cc1nnc(NC(=O)CSc2ccc(-c3ccccn3)nn2)s1 | 12.1
O=C1CN(C(=O)N[C@@H](Cc2ccccc2)C(=O)N[C@@H](Cc2ccccc2)C(=O)O)c2ccccc2N1 | 3.79
O=C(O)C1CSC(c2ccccc2Cl)N1C(=O)c1ccc(Cl)cc1 (stereo not shown) | 14.9
Cc1ccc(C)c(SCC(=O)Nc2oc(C)c3c(C)n[nH]c(=O)c23)c1 | -52.4
COc1cccc(C2CCCN2Cc2nc(-c3sccc3C)oc2C)c1 (stereo not shown) | 20.6
O=C(C[n+]1ccc2c(c1)nnn2-c1ccccc1)c1ccc(Cl)cc1.[Br-] | -69
CC(C)C[C@@H](CSc1ccccc1)N1CCN(CC(C)C)CCC1=O | -75
Cc1nn(Cc2ccccc2)c(C)c1NC(=O)CCC(=O)O | 2.81
COCCn1c(SCC#N)nnc1-c1ccc2c(c1)OCO2 | -24.2
COc1cccc(-c2nnc(SCC(N)=O)n2-c2ccc(Cl)cc2)c1 | -9.7

SMILES | hERG current change (%, negative = inhibition) at 10uM [%]
CCOC(=O)C(Cc1ccc(OC)c([N+](=O)[O-])c1)NC(=O)CCC(=O)Nc1ccc(C)cc1 (stereo not shown) | -26.2
O=C(Nc1cc(C(=O)N2CCOCC2)ccc1N1CCCC1)c1cccs1 | -75.9
CCOc1ccc2nc(N(CCN(C)C)C(=O)c3cc4ccccc4cc3OC)sc2c1.Cl | 1.72
Cc1ccc(CSc2nnc(-c3cccc(S(=O)(=O)N4CCOCC4)c3)n2CC(C)C)cc1 | -29.5
Cc1ccc(NC(=O)NCc2ccccn2)cc1 | 37.7
COc1ccc(CN(C)C(=O)c2ccc(NS(=O)(=O)c3ccc(F)cc3)cc2)c(OC)c1OC | -55.6
CN(C)c1cccc(C(=O)Nc2nnc(Cc3ccccc3)s2)c1 | 0.344
COc1ccccc1N1CCN(CCN2C(=O)C3CCCCN3C2=O)CC1 (stereo not shown) | 4.39
CCc1cccc(NC(=O)CCS(=O)(=O)c2cc3c(cc2C)NC(=O)CO3)c1 | -14.1
CCOc1ccc2[nH]c3c(NCCC(C)C)ncnc3c2c1 | 7.2
Cc1nc(C)c(-c2csc(Nc3ccc(F)cc3)n2)s1 | -25.1
CCn1cc(/C=C/C(=O)Nc2ccn(Cc3c(F)c(F)cc(F)c3F)n2)cn1 | -14.9
CCc1ccc(OCC(=O)Nc2ccc(S(=O)(=O)Nc3cc(C)on3)cc2)c(Br)c1 | -19.7
CN(C)c1ccc(NC(=O)CN2CCC(C(=O)c3ccc(F)cc3)CC2)cc1 | -32.1
Cc1ccc(C(=O)N2N=C(c3ccc(NS(C)(=O)=O)cc3)CC2c2cccs2)cc1 (stereo not shown) | -23.1
Cc1cccc(N2CCN(S(=O)(=O)c3ccc4c(c3)NC(=O)C(C)S4)CC2)c1C (stereo not shown) | -2.54
COC(=O)c1cc(Br)c(=O)n(Cc2ccncc2)c1 | -1.41
CN(CC(O)COCc1cccs1)C1CCCCC1 (stereo not shown) | -12.1
Cc1ccc(N(CC(=O)N2CCN(c3ccc(F)cc3)CC2)S(=O)(=O)c2c(C)nn(C)c2C)cc1 | -65.8
